# High-throughput results deposited in PubChem BioAssay by National Center for Advancing Translational Sciences (NCATS).
# Most compounds without a hit are left out; they make up all but 0.47% or so of the library.
# N370S GC: qHTS Assay for Inhibitors and Activators of N370S glucocerebrosidase as a Potential Chaperone Treatment of Gaucher Disease; Potency, µM (top dose mostly 59.4 µM), actives largely listed as inhibitors; N370S GC spleen homogenate, 4MU-glucoside fluorescence; Lysosomal acid glucosylceramidase (Homo sapiens), P04062; 330,000 compounds, 0.092% hits; AID 2101, 2009
# Mito fusion act: qHTS Assay for Small Molecule Inhibitors of Mitochondrial Division or Activators of Mitochondrial Fusion; S. cerevisiae fusion-defective mutant growth rescue, CellTiterGlo 48 h; Potency, µM (doses to about 46.1 µM), usual class: activators; 320,000 compounds, 0.23% hits; AID 485298, 2010; also: nearly all actives have a fitted effect of over 45% in size
#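 S. cerevisiae fusion-defective temperature-sensitive mutants (e.g. fzo1-1, mgm1-5) grown 48 h at 37C in YPEG (ethanol/glycerol non-fermentable) medium with 23 nl compound per well; growth rescue read as CellTiterGlo luminescence.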
# AT treatment: qHTS Assay for Identifying a Potential Treatment of Ataxia-Telangiectasia; F2112 A-T fibroblasts, KAP-1 phosphorylation AlphaLISA; neocarzinostatin DNA damage 30 min before lysis; Potency, µM (series often up to 57.5 µM), most hits filed as activators; 320,000 compounds, 0.19% hits; AID 485349, 2010; also: nearly all actives have a fitted effect of over 45% in size
#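 ATM-like activity read as KAP-1 phosphorylation via AlphaLISA donor/acceptor antibody pairs after lysis and 6 hr at 25C. Cells were ATM-null patient fibroblasts (F2112, hTERT), dosed 60 min, then exposed to the DSB inducer NCS for 30 min.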
# Eya2 phos inh: qHTS Assay for Inhibitors of the Phosphatase Activity of Eya2. Potency, µM (titrated, usually from 76.9 µM), usual class: inhibitors. 330,000 compounds, 0.006% hits. recombinant Eya2, OMFP fluorescence dephosphorylation (OMFP is methylfluorescein phosphate)
# Target sequence (O00167 whole entry, looked up): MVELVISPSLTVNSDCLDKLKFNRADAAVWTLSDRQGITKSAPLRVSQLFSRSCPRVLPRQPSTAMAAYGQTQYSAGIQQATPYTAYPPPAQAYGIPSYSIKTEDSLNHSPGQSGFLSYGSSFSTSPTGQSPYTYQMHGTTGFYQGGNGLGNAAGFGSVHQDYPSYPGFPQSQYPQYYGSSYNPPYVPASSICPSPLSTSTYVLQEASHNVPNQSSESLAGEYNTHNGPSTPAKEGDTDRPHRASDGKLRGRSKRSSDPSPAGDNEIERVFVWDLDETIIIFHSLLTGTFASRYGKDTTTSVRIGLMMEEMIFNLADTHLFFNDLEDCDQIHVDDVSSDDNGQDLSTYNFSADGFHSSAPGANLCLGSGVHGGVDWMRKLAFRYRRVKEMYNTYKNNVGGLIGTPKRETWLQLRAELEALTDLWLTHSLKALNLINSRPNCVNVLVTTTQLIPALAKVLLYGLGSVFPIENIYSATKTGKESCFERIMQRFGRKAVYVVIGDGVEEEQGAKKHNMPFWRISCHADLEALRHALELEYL
#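 Eya2 (0.2 uM) preincubated 10 min at ambient with compound, then OMFP substrate added at 50 uM; 10 min reaction in 50 mM HEPES pH 7.5, 50 mM NaCl, 5 uM MgCl2, 0.05% BSA, 1 mM DTT. Fluorescence read at Ex 485/Em 525 nm.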
# Numbers stand for hits; – = inactive; ? = inconclusive; · = no result shown; ! = repeats disagree; [ ] = another dose, or the depositor's remark. Calls follow the shape of the dose curve; as a rule, active = well fitted curve in the direction sought with a large enough effect; inconclusive = small, poorly fitted or top-dose-only effect, or another doubt; inactive = no such curve, though single readings can be large; an effect the other way counts as inactive or inconclusive.
SMILES,N370S GC,Mito fusion act,AT treatment,Eya2 phos inh
OC(CNc1nc(-c2cccnc2)nc2ccccc12)c1ccccc1 (stereo unspecified),10µM,–,–,–
COc1ccc(CNC2CCCc3ccccc32)c(OC)c1 (stereo unspecified),–,–,–,–
COc1cc(NC(C)=O)c2ncccc2c1NC(C)=O,–,–,35µM,?
Cc1ccc2nc(NCCCO)nc(-c3ccccc3)c2c1,–,–,·,–
CC1(C)Cc2c(sc3nc(-c4cccs4)n(N)c(=O)c23)CO1,–,–,–,–
Brc1ccc(-c2csc3ncnc(-n4nnc5ccccc54)c23)cc1,–,13µM,·,–
CCC(=O)NS(=O)(=O)c1ccc(N=NN2CCCCC2)cc1,–,–,–,–
CC1=C(C(N)=O)C(c2cccs2)NC(=S)N1 (stereo unspecified),–,–,–,–
O=C(O)c1ccccc1-c1ccccc1C(=O)Nc1cccc(Br)c1,–,–,–,–
CCc1cc(C(c2ccccn2)N2CCN(C)CC2)c(NC(=O)c2ccccc2)s1 (stereo unspecified),14µM,–,–,–
Nc1nc(NCCOCCO)nc(NC2CCCCC2)c1[N+](=O)[O-],–,–,–,–
CCCNc1nc(-c2ccccc2)c(C(=O)OCC)cc1C#N,–,?,–,–
COCCOC(=O)C1=C(C)NC(C)=C(C(=O)OC(C)C)[C@@H]1c1cccc([N+](=O)[O-])c1,–,·,·,·
Cc1ccc(/C=N/N(C)S(=O)(=O)c2ccc(C)cc2)cc1,–,–,28µM,–
Cc1ccc(C)c(NC(=O)NCc2ccccn2)c1,–,–,–,–
Cc1ccc(C(=O)Nc2sc3c(c2C(=O)O)CCCCC3)o1,–[2.35 µM],?,10µM,–
COC(=O)c1c(/N=C/N(C)C)sc2c1CCN(c1ncc(C(F)(F)F)cc1Cl)C2,?,10µM,·,–
O=C1/C(=C/c2cccc([N+](=O)[O-])c2)CCc2ccccc21,–,–,–,–
O=C(Nc1ccccc1Br)c1ccccc1-c1ccccc1,–,?,–,–
Cc1ccn2c(NCc3ccccc3)c(-c3cccs3)nc2c1,11.2µM,–,–,–
Cc1nc2c(ccc3nc(NC(=O)Cc4cccc5ccccc45)sc32)s1,–,11µM,–,–
O=C(Nc1ccc2c(c1)OCO2)c1ccc(Cl)cc1Cl,–,–,–,–
O=C(O)c1ccccc1Nc1cccc(OCc2ccc3ccccc3n2)c1,–,15µM!,–,–
CCCCNc1c(-c2ccc(SC3CCCCC3)cc2)nc2ccccn12,–,–,?,–
CCc1ccc(NC(=O)CN(c2ccc(OC)cc2)S(=O)(=O)c2c(C)[nH]c(=O)[nH]c2=O)cc1,3.2µM,–,–,–
SMILES,N370S GC,Mito fusion act,AT treatment,Eya2 phos inh
COC(=O)C1=CN(C(C)C)C=C(C(=O)OC)C1c1cc(Br)c(OC)c(OC)c1,–,–,20µM,–
CCCn1c(N)cc(=O)n(CCC)c1=O,–,–,–,–
O=C(NCc1cccc(F)c1)c1noc2c1CCCC2,–,–,–,–
O=S(=O)(c1ccc(N2CCC(c3ccc(Cl)cc3)=N2)cc1)N(CCO)CCO,?,–,32µM,–
CCN(CC)c1ccc2cc(-c3nc(-c4ccc(OC)cc4)cs3)c(=O)oc2c1,–,–,25µM,?
CCN1C/C(=C\c2cccc([N+](=O)[O-])c2)C(=O)/C(=C/c2cccc([N+](=O)[O-])c2)C1,–,–,22µM,–
COc1ccc(C2CC(c3ccccc3)=NN2C(=O)COC(=O)c2cccnc2)cc1 (stereo unspecified),–,–,–,–
Cc1cccc(NC(=S)N(CCCN2CCOCC2)Cc2cn(C)c3ccccc23)c1,7.9µM,–,–,–
CC(=O)c1c(C)[nH]c(C(=O)OCc2cccc(C)c2)c1C,–,35µM,–,–
CCOCC(=O)Nc1nnc(Cc2ccc(OC)c(OC)c2)s1,–,–,–,–
CC(=O)n1c2ccccc2c2ccccc21,–,–,–,–
CCOC(=O)C1=C(C)NC(C)=C(C(=O)OC)[C@@H]1c1cccc([N+](=O)[O-])c1,–,·,·,·
Cn1cc(CN(CCCN2CCOCC2)C(=S)Nc2cccc(Cl)c2)c2ccccc21,10µM,–,–,–
O=C(CSC1=NS(=O)(=O)c2cc(F)ccc2N1)NCc1ccccc1,–,–,–,–
O=C(Nc1ccccc1C(=O)N1CCN(CCO)CC1)c1cccc([N+](=O)[O-])c1,–,–,–,–
Cc1nc(Nc2c(Cl)cccc2Cl)sc1C(=O)Nc1ccccc1,–,18µM,–,–
COc1cc(C#Cc2c(-c3cncn3C)n(C)c3ccc(-c4ccc(OC)nc4)cc23)cc(OC)c1,·,–,32µM,–
COc1ccccc1OCC(=O)NNC(=O)Nc1ccc(Cl)cc1,–,–,–,–
CCCCOc1ccc(NC(=O)c2cnc(C)cn2)cc1,–,–,·,–
NC(=O)NC(=O)c1nccnc1C(=O)O,–,–,–,–
COCCOC(=O)C1=C(C)NC(C)=C(C(=O)OC/C=C/c2ccccc2)C1c1cccc([N+](=O)[O-])c1 (stereo unspecified),–,5.8µM,·,–
Cc1ccn2c(NCc3ccccc3)c(-c3cccc(SC4CCCCC4)c3)nc2c1,·,·,?,–
Fc1ccc(-c2ccnc3nc(N4CCOCC4)nn23)cc1,?,–,–,–
O=S(=O)(c1ccc(NCC2CCCCC2)nc1)N1CCOCC1,–,–,–,–
CC(C(=O)NC1CCCC1)N(C(=O)Cn1nnc(-c2ccc(F)cc2)n1)c1ccccc1F (stereo unspecified),–,7.1µM,–,–
SMILES,N370S GC,Mito fusion act,AT treatment,Eya2 phos inh
Cc1c(C(=O)Nc2cc(S(=O)(=O)N3CCOCC3)ccc2N2CCN(C)CC2)oc2ccccc12,–,–,–,–
CCCCNc1c(-c2ccc(SC(C)CC)cc2)nc2ccccn12 (stereo unspecified),–,–,22.4µM,–
C[C@H]1CC[C@H]2C(=O)N3[C@H](c4ccccc4Br)[C@@H](C)CC[C@H]3C(=O)N2[C@@H]1c1ccccc1Br,–,22µM,–,–
Nc1nc(Cl)cc(Sc2ccc(F)cc2)n1,–,–,–,–
CC(NC(=S)NCCc1ccccc1)C(c1cccs1)N1CCN(C)CC1 (stereo unspecified),11µM,–,–,–
COc1ccc(CNC(=S)Nc2ccc(OC)cc2)cc1,–,–,–,–
Cc1ccc(-c2cn(-c3ccc(OC(F)F)cc3)c3[n+]2CCCCC3)cc1,–,–,–,–
COc1ccc(C2CC(c3ccc(Br)cc3)=NN2C(=O)c2cccnc2)cc1 (stereo unspecified),?,18µM,–,–
CCN(CC)CCOC(=O)c1ccc(N/C=C(/C#N)c2nc(-c3cc4ccccc4oc3=O)cs2)cc1,–,8.9µM,–,–
